Data taken from publication PMC7862700, “An all-to-all approach to the identification of sequence-specific readers for epigenetic DNA modifications on cytosine”.

Legend:
Experiment in all cases: DAPPL (digital affinity profiling via proximity ligation, sequencing); 10 mM Tris-HCl pH 7.5, 50 mM NaCl, 1 mM DTT, 4% glycerol, room temperature, 30 min; GST-TFs on glutathione beads, 16-mer random dsDNA library, 0.1% formaldehyde crosslink after washing; high values mean tight binding
FEV = target: T1, FEV (Homo sapiens, UniProt Q99581 1-238); details: protein: recombinant; tags: N-terminal GST; dsDNA, one strand shown
T1 sequence: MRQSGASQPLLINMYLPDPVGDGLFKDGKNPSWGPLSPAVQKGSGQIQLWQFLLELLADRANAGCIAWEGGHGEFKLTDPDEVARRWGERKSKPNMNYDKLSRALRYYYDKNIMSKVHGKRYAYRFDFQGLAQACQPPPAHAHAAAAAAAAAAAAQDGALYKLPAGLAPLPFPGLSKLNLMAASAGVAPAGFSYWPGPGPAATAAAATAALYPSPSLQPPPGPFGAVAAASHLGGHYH
How it was run: (§1)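 After expression in yeast as GST fusions, human transcription factors were bound to glutathione beads, DNA-barcoded and mixed with a tag-only sample. The pools were incubated with 200 nmole of a 16-mer random double-stranded DNA library in Tris/NaCl/DTT/glycerol buffer (30 min, room temperature), washed and crosslinked with 0.1% formaldehyde. Proximity ligation with BsaI/T4 ligase ran for 1 h at 37 °C, before PCR amplification and sequencing on an Illumina NextSeq500. Binding signal is a hexamer's read frequency for a factor divided by its frequency for the tag-only sample.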

ETV5 = ETV5 (Homo sapiens, UniProt P41161 1-510); details: protein: recombinant; tags: N-terminal GST; dsDNA, one strand shown
ETV5, sequence (P41161 whole entry): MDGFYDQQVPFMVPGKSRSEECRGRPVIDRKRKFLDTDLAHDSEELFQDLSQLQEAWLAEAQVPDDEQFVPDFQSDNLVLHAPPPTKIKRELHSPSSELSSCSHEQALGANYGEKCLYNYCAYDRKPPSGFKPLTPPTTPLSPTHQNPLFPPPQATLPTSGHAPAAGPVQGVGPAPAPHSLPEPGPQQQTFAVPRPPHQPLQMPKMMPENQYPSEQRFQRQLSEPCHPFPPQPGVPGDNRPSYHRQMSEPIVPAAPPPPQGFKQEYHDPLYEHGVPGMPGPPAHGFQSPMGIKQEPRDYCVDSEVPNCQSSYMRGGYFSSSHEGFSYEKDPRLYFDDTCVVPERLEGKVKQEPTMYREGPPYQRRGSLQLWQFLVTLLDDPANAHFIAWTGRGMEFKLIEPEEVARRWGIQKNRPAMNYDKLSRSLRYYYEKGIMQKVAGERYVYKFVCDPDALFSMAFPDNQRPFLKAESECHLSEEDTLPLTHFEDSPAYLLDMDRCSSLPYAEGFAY
How it was run: as §1

HSF1 = HSF1 (Homo sapiens, UniProt Q00613 1-529); details: protein: recombinant; tags: N-terminal GST; chain copies: 3; dsDNA, one strand shown
HSF1, sequence (Q00613 whole entry): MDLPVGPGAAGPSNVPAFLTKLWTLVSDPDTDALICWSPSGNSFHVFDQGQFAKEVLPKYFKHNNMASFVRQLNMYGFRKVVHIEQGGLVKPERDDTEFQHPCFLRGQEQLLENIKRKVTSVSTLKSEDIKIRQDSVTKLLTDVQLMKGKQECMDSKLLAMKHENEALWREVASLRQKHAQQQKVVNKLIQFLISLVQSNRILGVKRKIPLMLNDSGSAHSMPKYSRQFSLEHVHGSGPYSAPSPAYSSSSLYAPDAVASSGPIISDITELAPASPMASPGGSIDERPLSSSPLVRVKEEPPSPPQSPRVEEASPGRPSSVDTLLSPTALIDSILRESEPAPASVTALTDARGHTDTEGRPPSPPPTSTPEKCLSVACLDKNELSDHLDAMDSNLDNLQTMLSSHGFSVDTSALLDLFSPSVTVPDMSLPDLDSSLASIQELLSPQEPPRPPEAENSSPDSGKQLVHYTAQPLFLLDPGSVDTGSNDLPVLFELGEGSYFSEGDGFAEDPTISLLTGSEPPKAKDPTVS
How it was run: as §1

SPIC = target: T2, SPIC (Homo sapiens, UniProt Q8N5J4 1-248); details: protein: recombinant; tags: N-terminal GST; dsDNA, one strand shown
T2 sequence: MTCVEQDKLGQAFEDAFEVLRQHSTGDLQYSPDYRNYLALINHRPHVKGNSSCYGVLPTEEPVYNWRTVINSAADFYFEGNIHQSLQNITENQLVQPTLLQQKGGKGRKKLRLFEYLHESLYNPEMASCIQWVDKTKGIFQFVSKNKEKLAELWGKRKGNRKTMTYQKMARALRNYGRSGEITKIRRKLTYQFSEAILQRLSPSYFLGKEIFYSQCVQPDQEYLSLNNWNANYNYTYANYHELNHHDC
How it was run: as §1

ELF4 = ELF4 (Homo sapiens, UniProt Q99607 1-663); details: protein: recombinant; tags: N-terminal GST; dsDNA, one strand shown
ELF4, sequence (Q99607 whole entry): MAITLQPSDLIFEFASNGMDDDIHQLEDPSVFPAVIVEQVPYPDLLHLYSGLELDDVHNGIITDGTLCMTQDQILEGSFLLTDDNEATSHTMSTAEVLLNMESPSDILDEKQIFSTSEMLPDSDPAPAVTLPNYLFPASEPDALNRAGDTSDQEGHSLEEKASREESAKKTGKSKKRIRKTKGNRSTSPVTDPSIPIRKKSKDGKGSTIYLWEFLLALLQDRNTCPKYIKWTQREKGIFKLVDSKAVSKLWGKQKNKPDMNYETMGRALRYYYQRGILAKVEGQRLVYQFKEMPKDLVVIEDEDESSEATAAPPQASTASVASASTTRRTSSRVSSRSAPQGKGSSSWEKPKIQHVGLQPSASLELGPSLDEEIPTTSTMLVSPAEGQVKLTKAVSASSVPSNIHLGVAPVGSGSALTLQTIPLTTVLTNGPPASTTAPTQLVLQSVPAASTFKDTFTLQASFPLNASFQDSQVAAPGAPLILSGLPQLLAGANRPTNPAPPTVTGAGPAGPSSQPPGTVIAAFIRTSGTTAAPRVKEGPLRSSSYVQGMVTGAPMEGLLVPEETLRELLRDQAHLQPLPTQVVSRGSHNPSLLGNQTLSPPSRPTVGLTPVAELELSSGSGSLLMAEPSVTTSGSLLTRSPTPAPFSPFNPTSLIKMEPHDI
How it was run: as §1

ELK4 = target: T3, ELK4 (Homo sapiens, UniProt P28324-2 1-405); details: protein: recombinant; tags: N-terminal GST; dsDNA, one strand shown
T3 sequence: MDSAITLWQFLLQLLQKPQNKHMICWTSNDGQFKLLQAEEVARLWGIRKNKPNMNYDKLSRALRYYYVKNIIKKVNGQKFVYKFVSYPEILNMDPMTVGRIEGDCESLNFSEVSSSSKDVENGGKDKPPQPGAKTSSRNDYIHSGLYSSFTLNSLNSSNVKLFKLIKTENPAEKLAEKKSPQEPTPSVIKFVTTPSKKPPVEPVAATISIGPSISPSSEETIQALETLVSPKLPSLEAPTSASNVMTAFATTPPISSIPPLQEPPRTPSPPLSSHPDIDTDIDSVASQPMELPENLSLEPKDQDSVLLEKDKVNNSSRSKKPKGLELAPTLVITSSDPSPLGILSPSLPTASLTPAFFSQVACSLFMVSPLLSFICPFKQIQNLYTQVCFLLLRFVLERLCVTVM
How it was run: as §1

ETV2 = target: T4, ETV2 (Homo sapiens, UniProt O00321 1-342); details: protein: recombinant; tags: N-terminal GST; dsDNA, one strand shown
T4 sequence: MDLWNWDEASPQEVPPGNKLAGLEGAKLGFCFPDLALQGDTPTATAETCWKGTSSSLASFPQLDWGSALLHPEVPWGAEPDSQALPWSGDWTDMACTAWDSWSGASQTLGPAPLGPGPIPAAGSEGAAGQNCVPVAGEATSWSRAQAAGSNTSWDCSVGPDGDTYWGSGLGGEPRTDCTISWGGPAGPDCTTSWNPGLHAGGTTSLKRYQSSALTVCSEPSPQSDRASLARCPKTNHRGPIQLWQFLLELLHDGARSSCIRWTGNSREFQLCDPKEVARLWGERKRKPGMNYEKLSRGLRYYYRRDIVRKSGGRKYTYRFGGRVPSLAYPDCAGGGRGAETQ
How it was run: as §1

ELF3 = target: T5, ELF3 (Homo sapiens, UniProt P78545 1-371); details: protein: recombinant; tags: N-terminal GST; dsDNA, one strand shown
T5 sequence: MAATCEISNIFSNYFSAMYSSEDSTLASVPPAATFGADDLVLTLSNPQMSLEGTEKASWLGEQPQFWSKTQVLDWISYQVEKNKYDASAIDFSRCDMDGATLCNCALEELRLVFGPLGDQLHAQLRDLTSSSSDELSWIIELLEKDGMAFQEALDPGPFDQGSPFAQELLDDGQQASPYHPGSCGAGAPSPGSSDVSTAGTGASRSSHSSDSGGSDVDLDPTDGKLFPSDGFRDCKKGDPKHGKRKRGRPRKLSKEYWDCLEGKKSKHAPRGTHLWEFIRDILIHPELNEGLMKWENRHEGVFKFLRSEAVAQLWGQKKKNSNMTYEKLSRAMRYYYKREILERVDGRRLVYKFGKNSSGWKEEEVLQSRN
How it was run: as §1

CRX = CRX (Homo sapiens, UniProt O43186 1-299); details: protein: recombinant; tags: N-terminal GST; dsDNA, one strand shown
CRX, sequence (O43186 whole entry): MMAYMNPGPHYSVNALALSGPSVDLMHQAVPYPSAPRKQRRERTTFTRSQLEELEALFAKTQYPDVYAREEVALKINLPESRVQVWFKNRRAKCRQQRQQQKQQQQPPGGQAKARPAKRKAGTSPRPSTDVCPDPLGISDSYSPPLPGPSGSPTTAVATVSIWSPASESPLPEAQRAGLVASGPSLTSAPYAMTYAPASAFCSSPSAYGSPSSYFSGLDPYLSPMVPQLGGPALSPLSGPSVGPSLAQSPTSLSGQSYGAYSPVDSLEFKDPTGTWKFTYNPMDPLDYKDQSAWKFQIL
How it was run: as §1

ETV1 = ETV1 (Homo sapiens, UniProt P50549 1-477); details: protein: recombinant; tags: N-terminal GST; dsDNA, one strand shown
ETV1, sequence (P50549 whole entry): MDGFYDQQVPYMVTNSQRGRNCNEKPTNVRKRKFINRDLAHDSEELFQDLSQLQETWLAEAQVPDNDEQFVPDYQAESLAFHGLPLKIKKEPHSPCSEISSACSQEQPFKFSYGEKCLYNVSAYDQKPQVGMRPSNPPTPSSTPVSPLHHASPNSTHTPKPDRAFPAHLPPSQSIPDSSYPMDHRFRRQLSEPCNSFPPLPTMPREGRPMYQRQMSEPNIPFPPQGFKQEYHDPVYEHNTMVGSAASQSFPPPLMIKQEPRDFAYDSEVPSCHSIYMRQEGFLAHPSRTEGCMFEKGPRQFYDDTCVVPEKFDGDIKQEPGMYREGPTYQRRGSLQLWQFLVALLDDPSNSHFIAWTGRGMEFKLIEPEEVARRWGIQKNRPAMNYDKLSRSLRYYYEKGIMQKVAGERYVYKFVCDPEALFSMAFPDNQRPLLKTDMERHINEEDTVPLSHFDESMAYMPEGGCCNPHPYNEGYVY
How it was run: as §1

ERF = target: T6, ERF (Homo sapiens, UniProt P50548 1-548); details: protein: recombinant; tags: N-terminal GST; dsDNA, one strand shown
T6 sequence: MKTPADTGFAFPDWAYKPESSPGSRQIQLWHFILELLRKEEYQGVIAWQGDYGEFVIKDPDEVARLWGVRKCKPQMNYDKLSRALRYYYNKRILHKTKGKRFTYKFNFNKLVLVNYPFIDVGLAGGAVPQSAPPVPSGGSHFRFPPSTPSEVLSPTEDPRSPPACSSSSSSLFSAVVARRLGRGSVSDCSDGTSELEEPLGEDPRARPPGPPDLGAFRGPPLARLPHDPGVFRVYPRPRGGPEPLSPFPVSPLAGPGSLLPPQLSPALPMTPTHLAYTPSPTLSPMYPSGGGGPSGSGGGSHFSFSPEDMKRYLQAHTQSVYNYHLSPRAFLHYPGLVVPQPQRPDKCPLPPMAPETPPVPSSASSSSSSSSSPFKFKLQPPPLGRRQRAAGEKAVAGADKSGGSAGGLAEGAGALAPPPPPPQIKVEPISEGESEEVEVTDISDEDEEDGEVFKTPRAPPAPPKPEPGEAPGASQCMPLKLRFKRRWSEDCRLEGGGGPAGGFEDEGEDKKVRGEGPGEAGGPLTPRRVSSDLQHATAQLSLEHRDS
How it was run: as §1

ETV3L = target: T7, ETV3L (Homo sapiens, UniProt Q6ZN32 1-361); details: protein: recombinant; tags: N-terminal GST; dsDNA, one strand shown
T7 sequence: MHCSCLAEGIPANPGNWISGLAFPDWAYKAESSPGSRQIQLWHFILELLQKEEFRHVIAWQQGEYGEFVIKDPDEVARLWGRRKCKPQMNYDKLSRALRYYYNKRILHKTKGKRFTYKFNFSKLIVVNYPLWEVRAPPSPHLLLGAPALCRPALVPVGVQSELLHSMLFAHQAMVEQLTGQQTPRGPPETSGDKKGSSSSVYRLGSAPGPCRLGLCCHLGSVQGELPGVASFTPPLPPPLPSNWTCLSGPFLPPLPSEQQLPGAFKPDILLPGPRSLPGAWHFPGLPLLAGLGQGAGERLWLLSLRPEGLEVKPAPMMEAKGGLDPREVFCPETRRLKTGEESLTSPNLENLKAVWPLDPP
How it was run: as §1

ETS2 = target: T8, ETS2 (Homo sapiens, UniProt P15036 1-469); details: protein: recombinant; tags: N-terminal GST; dsDNA, one strand shown
T8 sequence: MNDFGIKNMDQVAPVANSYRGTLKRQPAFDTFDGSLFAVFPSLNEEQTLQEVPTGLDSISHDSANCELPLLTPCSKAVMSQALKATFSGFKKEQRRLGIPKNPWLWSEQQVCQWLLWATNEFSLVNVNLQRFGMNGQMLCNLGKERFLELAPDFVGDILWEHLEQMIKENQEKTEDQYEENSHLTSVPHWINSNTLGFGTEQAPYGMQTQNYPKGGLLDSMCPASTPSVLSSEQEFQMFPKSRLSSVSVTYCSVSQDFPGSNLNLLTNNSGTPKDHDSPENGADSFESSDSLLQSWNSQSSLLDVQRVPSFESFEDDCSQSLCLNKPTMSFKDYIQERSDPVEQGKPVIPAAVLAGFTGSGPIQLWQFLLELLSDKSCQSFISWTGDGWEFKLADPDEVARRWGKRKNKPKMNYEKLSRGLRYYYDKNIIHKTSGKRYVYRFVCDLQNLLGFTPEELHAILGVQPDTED
How it was run: as §1

SPDEF = target: T9, SPDEF (Homo sapiens, UniProt O95238 1-335); details: protein: recombinant; tags: N-terminal GST; dsDNA, one strand shown
T9 sequence: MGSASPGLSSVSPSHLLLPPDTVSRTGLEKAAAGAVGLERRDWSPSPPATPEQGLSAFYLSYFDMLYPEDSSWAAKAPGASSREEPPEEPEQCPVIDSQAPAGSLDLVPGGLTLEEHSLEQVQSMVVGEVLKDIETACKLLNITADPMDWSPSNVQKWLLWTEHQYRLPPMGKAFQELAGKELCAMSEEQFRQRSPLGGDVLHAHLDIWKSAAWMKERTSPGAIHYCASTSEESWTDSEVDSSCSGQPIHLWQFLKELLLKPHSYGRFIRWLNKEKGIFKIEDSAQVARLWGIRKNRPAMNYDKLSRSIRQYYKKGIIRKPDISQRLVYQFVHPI
How it was run: as §1

ETV7 = target: T10, ETV7 (Homo sapiens, UniProt Q9Y603 1-341); details: protein: recombinant; tags: N-terminal GST; dsDNA, one strand shown
T10 sequence: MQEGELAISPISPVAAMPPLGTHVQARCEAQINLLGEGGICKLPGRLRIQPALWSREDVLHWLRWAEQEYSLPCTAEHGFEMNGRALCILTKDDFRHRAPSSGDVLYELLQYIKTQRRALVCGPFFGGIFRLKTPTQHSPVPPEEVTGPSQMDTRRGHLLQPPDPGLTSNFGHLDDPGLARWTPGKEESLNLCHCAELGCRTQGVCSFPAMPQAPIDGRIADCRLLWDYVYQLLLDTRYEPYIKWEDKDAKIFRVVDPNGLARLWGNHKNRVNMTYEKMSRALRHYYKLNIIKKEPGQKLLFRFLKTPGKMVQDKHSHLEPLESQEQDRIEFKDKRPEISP
How it was run: as §1

ELF5 = target: T11, ELF5 (Homo sapiens, UniProt Q9UKW6-2 1-255); details: protein: recombinant; tags: N-terminal GST; dsDNA, one strand shown
T11 sequence: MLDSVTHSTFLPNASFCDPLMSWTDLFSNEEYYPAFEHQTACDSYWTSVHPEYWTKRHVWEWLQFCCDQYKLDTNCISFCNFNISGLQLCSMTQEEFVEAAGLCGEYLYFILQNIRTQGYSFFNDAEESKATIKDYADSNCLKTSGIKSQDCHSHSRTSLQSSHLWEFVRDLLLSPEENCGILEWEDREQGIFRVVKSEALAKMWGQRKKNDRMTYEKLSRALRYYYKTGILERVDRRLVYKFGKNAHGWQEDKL
How it was run: as §1

ETV3 = target: T12, ETV3 (Homo sapiens, UniProt P41162-2 1-143); details: protein: recombinant; tags: N-terminal GST; dsDNA, one strand shown
T12 sequence: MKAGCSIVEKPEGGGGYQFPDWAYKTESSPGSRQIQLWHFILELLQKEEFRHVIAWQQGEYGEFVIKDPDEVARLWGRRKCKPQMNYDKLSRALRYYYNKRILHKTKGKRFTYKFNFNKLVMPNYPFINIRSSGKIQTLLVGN
How it was run: as §1

ETV6 = ETV6 (Homo sapiens, UniProt P41212 1-452); details: protein: recombinant; tags: N-terminal GST; dsDNA, one strand shown
ETV6, sequence (P41212 whole entry): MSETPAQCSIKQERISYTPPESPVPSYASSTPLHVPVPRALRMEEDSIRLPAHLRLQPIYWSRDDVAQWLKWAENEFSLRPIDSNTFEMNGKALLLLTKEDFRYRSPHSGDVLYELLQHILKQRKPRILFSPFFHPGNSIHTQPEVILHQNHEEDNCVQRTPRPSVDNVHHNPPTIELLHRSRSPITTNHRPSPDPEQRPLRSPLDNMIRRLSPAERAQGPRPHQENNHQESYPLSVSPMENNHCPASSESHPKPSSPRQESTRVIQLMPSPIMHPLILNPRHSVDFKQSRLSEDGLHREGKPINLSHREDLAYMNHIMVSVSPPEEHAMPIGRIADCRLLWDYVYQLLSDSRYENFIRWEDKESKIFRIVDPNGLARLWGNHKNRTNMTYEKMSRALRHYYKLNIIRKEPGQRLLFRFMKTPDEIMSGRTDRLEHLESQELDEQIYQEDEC
How it was run: as §1

## ACAAAT
FEV
  binding signal: 1.16 fold enrichment (6-mer frequency, TF over GST control)
ETV5
  binding signal: 1.16 fold enrichment (6-mer frequency, TF over GST control)
HSF1
  binding signal: 1.17 fold enrichment (6-mer frequency, TF over GST control)
SPIC
  binding signal: 1.12 fold enrichment (6-mer frequency, TF over GST control)
ELF4
  binding signal: 1.18 fold enrichment (6-mer frequency, TF over GST control)
ELK4
  binding signal: 1.04 fold enrichment (6-mer frequency, TF over GST control)
ETV2
  binding signal: 1.16 fold enrichment (6-mer frequency, TF over GST control)
ELF3
  binding signal: 1.22 fold enrichment (6-mer frequency, TF over GST control)
CRX
  binding signal: 1.29 fold enrichment (6-mer frequency, TF over GST control)
ETV1
  binding signal: 1.15 fold enrichment (6-mer frequency, TF over GST control)
ERF
  binding signal: 1.3 fold enrichment (6-mer frequency, TF over GST control)
ETV3L
  binding signal: 1.15 fold enrichment (6-mer frequency, TF over GST control)
ETS2
  binding signal: 1.16 fold enrichment (6-mer frequency, TF over GST control)
SPDEF
  binding signal: 1.1 fold enrichment (6-mer frequency, TF over GST control)
ETV7
  binding signal: 1.14 fold enrichment (6-mer frequency, TF over GST control)
ELF5
  binding signal: 1.13 fold enrichment (6-mer frequency, TF over GST control)
ETV3
  binding signal: 1.1 fold enrichment (6-mer frequency, TF over GST control)
ETV6
  binding signal: 1.17 fold enrichment (6-mer frequency, TF over GST control)
